Screening results: PubChem BioAssay, National Center for Advancing Translational Sciences (NCATS)
Cruzain inh Det – blocks cruzain activity in presence of Triton detergent; 200,000 tested, 0.43% active; Potency, µM, most hits filed as inhibitors; purified cruzain, Z-FR-AMC fluorescence, 0.01% Triton; further: nearly all actives have a fitted effect of over 40% in size
Target sequence (P25779 123-467 limits assumed): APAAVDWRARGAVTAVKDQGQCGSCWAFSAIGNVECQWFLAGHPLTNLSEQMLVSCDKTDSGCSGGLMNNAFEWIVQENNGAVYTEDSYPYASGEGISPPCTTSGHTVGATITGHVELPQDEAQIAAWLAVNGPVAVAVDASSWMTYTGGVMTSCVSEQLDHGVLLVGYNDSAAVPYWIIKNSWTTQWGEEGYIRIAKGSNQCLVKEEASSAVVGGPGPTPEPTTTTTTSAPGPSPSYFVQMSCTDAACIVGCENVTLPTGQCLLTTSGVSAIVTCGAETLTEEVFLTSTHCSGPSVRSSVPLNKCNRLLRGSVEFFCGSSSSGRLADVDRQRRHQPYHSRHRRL
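Detergent-containing arm of a paired screen for aggregation-based inhibition: 0.01% Triton X-100 present. Cruzain at 1.5 nM cleaved 2 uM Z-FR-AMC at pH 5.5 with 5 mM DTT; AMC fluorescence gain over 60 s measured activity.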
Cruzain noTriton – cruzain (T. cruzi) inhibition without detergent. Potency, µM, usual class: inhibitors. P25779. AID 1476. 200,000 tested, 2.3% active. purified cruzain, Z-FR-AMC fluorescence, no detergent; further: nearly all actives have a fitted effect of over 40% in size
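Purified cruzain at 1.5 nM, pre-incubated 15 min with compound at room temperature in 100 mM sodium acetate pH 5.5, 5 mM DTT, 0.00005% Triton X-100. Reaction started with 2 uM Z-FR-AMC; AMC fluorescence increase over 60 s gives rate.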
Large screens that a line does not name were inactive; ! = repeats disagree. In the library only some 2.5% were active in any assay of this set; here they are far more common. The call rests on the fitted dose curve; in most records, active means well fitted curve in the direction sought with a large enough effect; inconclusive means small, poorly fitted or top-dose-only effect, or another doubt; inactive means no such curve, though single readings can be large; an effect the other way counts as inactive or inconclusive.

CCOC(=O)C1=C(c2ccccc2)c2cc(OC)ccc2OC1C(=O)OCC (centres undefined)	none
CCOC(=O)c1cc2cc3ccccc3cc2[nH]1	Cruzain noTriton 25µM
COc1ccc(/C=C2\N=C(SC)SC2=O)cc1OC	none
N#CNC(=Nc1ccc(F)cc1)SCc1ccccc1	Cruzain noTriton 25µM
CCCCc1ccc(-c2c(C#N)c(N)nc3c2CCCC3)s1	Cruzain noTriton 25.1µM
CSCC[C@H](NC(=O)c1cccc([N+](=O)[O-])c1C)c1nc2ccccc2[nH]1	Cruzain inh Det 14µM
O=C(COc1cccc2ccccc12)Nc1nc2ccccc2[nH]1	Cruzain noTriton 25µM
O=C(Nc1ccccc1)N(CCc1nc2ccccc2[nH]1)C1CCCC1	none
Cc1ccc(S(=O)(=O)CCc2nnc(NC(=O)c3cccs3)s2)cc1	Cruzain noTriton inconclusive
O=C(Nc1ccc(-c2noc(-c3ccccc3F)n2)cc1)c1cccs1	Cruzain noTriton 20µM
c1ccc2[nH]c(CSc3nnc(-c4ccncc4)o3)nc2c1	Cruzain noTriton 13µM
O=C(CSc1nc2ccccc2[nH]1)Nc1ccc(F)c(F)c1	Cruzain noTriton 25µM
Cc1ccc2c(c1)c1nnc(SCC(=O)N3CCN(c4ccc(F)cc4)CC3)nc1n2CC(=O)O	Cruzain inh Det 28µM
Cn1ncc(Br)c1C(=O)N/N=C/c1cccc(OC2CSC2)c1	none
COc1ccc(C2CC(c3ccccc3)=NN2C(=O)COC(=O)c2cccnc2Cl)cc1 (centres undefined)	none
O=C(Nc1cccc(Cl)c1)c1c(NC(=O)C(F)(F)F)sc2c1CCCC2	Cruzain inh Det 25µM, Cruzain noTriton inconclusive
O=c1[nH]c2cc(Br)cnc2nc1/C=C(\O)c1ccc(F)cc1	Cruzain noTriton 25µM
Cc1ccc(Nc2nc3ccccc3s2)c(C)c1	none
O=C(COc1ccccc1)Nc1nc2ccccc2[nH]1	none
CCOC(=O)c1cc(S(=O)(=O)Nc2ccccc2OCC)[nH]n1	none
O=C(O)CSc1cc(-c2ccccc2)nc2ccccc12	none
Cc1ccc(NC(=O)c2ccc3c(=O)n4nc(Nc5ccccc5C)sc4nc3c2)cc1C	none
Cc1ccc(Cn2c(CCNC(=O)C(C)C)nc3ccccc32)cc1	none
CCOc1ccc(OCC(=O)NCCc2nc3ccccc3[nH]2)cc1	Cruzain inh Det 5µM, Cruzain noTriton 0.79µM
COc1ccc(NC(=O)CSc2nc(O)cc(=O)n2-c2ccccc2OC)cc1	Cruzain inh Det inconclusive, Cruzain noTriton 15.8µM
O=C(CCc1nc2ccccc2c(=O)[nH]1)OCC(=O)c1ccc(C2CCCCC2)cc1	Cruzain noTriton 16µM
Brc1ccc(-c2nn3c(Cc4ccccc4)nnc3s2)o1	none
C=CCSc1nnc(-c2cc3c(s2)-c2ccccc2CC3)o1	none
Cc1ccc(C(=O)OCC(=O)c2c[nH]c3ccccc23)cc1S(=O)(=O)N1CCCCC1	none
COC(=O)[C@@]1(Cc2ccc(OC)cc2)[C@H]2c3cc(C(=O)N(C)C)n(Cc4ccc(C)o4)c3C[C@H]2CN1C(=O)c1ccccc1	Cruzain noTriton inconclusive
c1cncc(-c2nnc(SCc3nc4ccccc4[nH]3)o2)c1	Cruzain noTriton inconclusive
Cc1ccc(-n2nc(C(=O)N(C)c3ccc(C)c(C)c3)c3c4ccccc4n(C)c3c2=O)cc1	none
CCN(CC)S(=O)(=O)c1cc(C(=O)OCC(=O)c2ccc3c(c2)NC(=O)CO3)ccc1Cl	none
CN(C)c1ccc(C(=O)c2ccc(N(C)C)cc2)cc1	none
O=C(Cc1ccc(Cl)cc1)Nc1ccccc1Sc1ccccc1	none
O=C(CCC(=O)c1ccc(F)cc1)Nc1ccccc1Cl	none
Cc1cc(N2CCN(S(=O)(=O)c3ccccc3)CC2)c2ccccc2n1	none
CC(=O)c1cc(-c2ccccc2)n(CCC(=O)NC(C)c2ccccc2)c1C (centres undefined)	none
O=C1C(Cl)=C(N2CCN(Cc3ccccc3)CC2)C(=O)N1c1ccccc1	none
Cn1c(=O)n(C)c2cc(S(=O)(=O)N3CCOCC3)ccc21	none
Cc1ccc(NC(=O)c2ccc(N(Cc3ccccc3)S(C)(=O)=O)cc2)cc1	none
CCCc1ccc(-c2cc(C(=O)NCCc3ccc(S(N)(=O)=O)cc3)c3ccccc3n2)cc1	none
CCCn1c2c(c(O)c(C(=O)Nc3ccccc3)c1=O)CCCC2	none
O=C(NC(=S)Nn1cnc2c(cnn2-c2ccccc2)c1=O)c1ccc(Cl)cc1	none
O=C(c1cc(S(=O)(=O)N2CCCC2)c[nH]1)N1CCN(c2cccc(Cl)c2)CC1	none
NCC(=O)O	none
O=C(C1=C[C@@H]2[C@H]3C(=O)N(c4ccccc4Cl)C(=O)[C@H]3[C@@H](C(=O)c3ccc(Cl)cc3)N2C=C1)c1ccccc1	none
COc1ccc(-c2noc(-c3ccccc3OCC(=O)Nc3ccc(C(C)=O)cc3)n2)cc1	none
COc1ccc(C(=O)NC(=S)Nc2ccccc2N2CCOCC2)cc1Br	Cruzain noTriton inconclusive
CCN(CC)C(=O)c1sc2c(c1C)c(=O)n(-c1ccc(Cl)c(Cl)c1)c(=O)n2CC(=O)Nc1cccc(OC)c1	none
CCOc1ccccc1-c1nc(-c2ccc(NC(=O)Cc3ccc(OC)cc3)cc2)no1	Cruzain noTriton 7.9µM
CCOC(=O)c1c(C)oc2ncnc(Nc3ccc(F)cc3Cl)c12	none
CC1CCN(S(=O)(=O)c2ccc(S(=O)(=O)NCc3ccccc3)cc2)CC1	Cruzain noTriton 16µM
COc1ccc(CC(=O)Nc2ccc(-c3noc(-c4ccc(Cl)cc4)n3)cc2)cc1	Cruzain noTriton 4µM
O=C(COC(=O)CNC(=O)c1ccccc1)Nc1ccc(Cl)cc1C(F)(F)F	Cruzain inh Det 16µM, Cruzain noTriton 13µM
Cc1ccc(NC(=O)CSC2=Nc3ccccc3C3=NC(Cc4ccccc4)C(=O)N23)cc1C (centres undefined)	none
N#Cc1c(OCC(=O)c2ccccc2)nc2c(c1-c1ccco1)CCc1ccccc1-2	Cruzain inh Det 14µM, Cruzain noTriton 7.9µM
CCc1nnc2n1N(C(C)=O)C(c1ccc(C(C)(C)C)cc1)=C(C(C)=O)S2	Cruzain noTriton inconclusive
CC(=O)c1ccc(S(=O)(=O)Nc2ccc(-c3cn4c(C)csc4n3)cc2)cc1	Cruzain noTriton 25.1µM
COc1cc(SC#N)ccc1N=Cc1c(C)[nH]n(-c2cccc3ccccc23)c1=O	Cruzain noTriton 25µM
COC(=O)c1ccc(NC(=O)c2c(NCc3ccc(C)o3)sc3c2CCCC3)cc1	none
O=C(CCCSc1nc2ccccc2[nH]1)Nc1nnc(-c2ccccc2)o1	none
O=C(CNc1ccc2c(c1)OCO2)N/N=C\c1cn(Cc2ccccc2)c2ccccc12	Cruzain noTriton 13µM
Cc1ccc(CN2CCc3nc(N4CCN(C)CC4)ncc3C2)s1	none
O=C(CS(=O)(=O)c1nc(-c2ccc(Cl)cc2)cn1-c1ccccc1)Nc1cccc(Cl)c1	Cruzain inh Det inconclusive
CCc1ccc(NS(=O)(=O)c2ccc3[nH]cc(C(=O)NCCc4ccccc4)c(=O)c3c2)cc1	Cruzain noTriton 7.9µM
O=C(NC(=S)Nc1ccccc1N1CCOCC1)c1ccc(-c2cc(Cl)ccc2Cl)o1	Cruzain noTriton 10µM
CN(c1ccccc1)c1ncnc2c1cnn2C	none
O=c1[nH]c(SCc2c(Cl)c(Cl)c(Cl)c(Cl)c2Cl)nc(=S)[nH]1	none
CCCCCN1C(C(=O)c2ccccc2)=C(NC(C)=O)c2ccccc2S1(=O)=O	none
COc1cc2c(cc1NC(=O)COc1cc(C)cc(C)c1)oc1ccccc12	none
CN(C)c1ccc(C(=C2C=CC(=[N+](C)C)C=C2)c2ccccc2)cc1	Cruzain noTriton 25.1µM!
